Measured values as given in PubChem BioAssay (Tox21).
Inconclusive results are not listed. The source made the active and inactive calls. Unless noted, calls follow the shape of the dose curve; as a rule, active = well fitted curve in the direction sought with a large enough effect in the repeat runs; inconclusive = weak or mixed curves; inactive = no such curve, though single readings can be large; an effect the other way counts as inactive or inconclusive.

Columns and labels:
[1] = target: Thyrotropin receptor (Homo sapiens) (UniProt P16473); assay: qHTS assay to identify small molecule antagonists of the thyroid stimulating hormone receptor (TSHR) signaling pathway (AID 1259385; calls by dose curve; also: nearly all actives have a fitted effect of over 20% in size)
How it was run: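 Antagonist mode: compound-treated TSHR-expressing HEK293 cells were stimulated with 1.5 ng/mL TSH (final) in presence of Ro20-1724 for 30 min at RT. HTRF cAMP detection after 1 h; each compound tested at 15 concentrations, triplicate.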

[2] = qHTS assay to identify small molecule agonists of the estrogen receptor alpha (ER-alpha) signaling pathway in the presence of an antagonist - cell viability counter screen (AID 1259386);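 also: series mostly up to about 92 µM; cells exposed to compounds for 22 h at 37 °C before the viability read; nearly all actives have a fitted effect of over 30% in size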
How it was run: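 The test measures whether compounds kill ER-alpha reporter cells (VM7Luc4E2) under antagonist co-treatment (ICI-182,780, 10.0nM). Fluorescence from CellTiter-Fluor is read after a 22hr exposure.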

[3] = qHTS assay to identify small molecule antagonists of the progesterone receptor (PR) signaling pathway - cell viability counter screen (AID 1346798); also: series mostly up to about 92 µM; nearly all actives have a fitted effect of over 50% in size
How it was run: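 Viability was determined by ATP-based luminescence (CellTiter-Glo) in PR-UAS-bla HEK293T cells cultured in 2% charcoal-stripped serum and incubated 16 hr with compounds under R5020 stimulation.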

[4] = qHTS assay to identify small molecule antagonists of the TGF-beta/Smad signaling pathway - cell viability counter screen (AID 1346824); also: nearly all actives have a fitted effect of over 50% in size
How it was run: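 Cytotoxicity counter-screen run in the same wells as the beta-lactamase Smad reporter read: CellTiter-Glo luminescence after 30 min at room temperature. HEK 293T SBE-bla cells had 5 hr compound exposure at 37 C with TGF-beta1 (0.25 ng/mL stock).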

[5] = qHTS assay to identify small molecule agonists of the TGF-beta/Smad signaling pathway - cell viability counter screen (AID 1346829); also: top concentration of the series differs between compounds; nearly all actives have a fitted effect of over 45% in size
How it was run: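 HEK 293T SBE-bla line, 5 hr compound exposure at 37 C, multiplexed CellTiter-Glo viability read by luminescence.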

[6] = qHTS assay to identify small molecule agonists of the TGF-beta/Smad signaling pathway (AID 1346859; active = well fitted activation curve with a large enough effect in the signal ratio in the repeat runs, not every such curve was filed as active; the % refers to the signal ratio; also: series mostly up to about 77 µM)
How it was run: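 Dual-wavelength fluorescence (460/530 nm emission) quantified beta-lactamase expression under the Smad binding element in HEK 293T cells following 5 hr compound treatment at 37 C.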

[7] = Human pregnane X receptor (PXR) small molecule agonists, qHTS cell viability counter screen (AID 1346977); also: nearly all actives have a fitted effect of over 50% in size; also: potency is read from the fitted curve at half-maximal effect
How it was run: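 HepG2 cells stably carrying the PXR-Luc reporter are cultured with 5% charcoal-stripped FBS and treated with compounds for 24hr. CellTiter-Fluor is added at 23hr and fluorescence is read after 1hr.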

[8] = Caspase-3/7 induction in HepG2 cells by small molecules, qHTS assay (AID 1346978); also: nearly all actives have a fitted effect of over 15% in size
How it was run: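 Caspase-3/7 induction was measured by Caspase-Glo 3/7 luminescence (30 min, room temperature) after a 17 hr compound exposure of wild-type HepG2 cells seeded at 2,000 per well and pre-incubated 5 hr.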

[9] = Caspase-3/7 induction in CHO-K1 cells by small molecules, qHTS cell viability counter screen (AID 1346979); also: nearly all actives have a fitted effect of over 35% in size; also: potency is read from the fitted curve at half-maximal effect
How it was run: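 Seeding: 1,500 CHO-K1 cells/well. Rest: 5hr, 37C. Treatment: compounds in DMSO, 16hr. Read: CellTiter-Fluor, 1hr, fluorescence.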

[10] = Caspase-3/7 induction in CHO-K1 cells by small molecules, qHTS assay (AID 1346980); also: nearly all actives have a fitted effect of over 15% in size
How it was run: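 Luminescent Caspase-Glo 3/7 read (30min, room temperature) quantified apoptosis induction. Cells were wild-type CHO-K1, treated with compound for 17hr at 37 C and 5% CO2.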

[11] = Caspase-3/7 induction in HepG2 cells by small molecules, qHTS cell viability counter screen (AID 1346981); also: nearly all actives have a fitted effect of over 30% in size; also: potency is read from the fitted curve at half-maximal effect; as to activity change, negative = cytotoxicity: series mostly up to about 92 µM
How it was run: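 Treatment of HepG2 cells with DMSO-delivered compounds ran 16 hr at 37 C following a 5-hr pre-incubation of 2,000 cells/well. CellTiter-Fluor fluorescence, read after 1 hr, served as the viability measure in a qHTS format.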

[12] = target: Nuclear receptor subfamily 1 group I member 2 (Homo sapiens) (UniProt O75469); assay: Human pregnane X receptor (PXR) small molecule agonists, qHTS assay (AID 1346982); also: nearly all actives have a fitted effect of over 35% in size; also: potency is read from the fitted curve at half-maximal effect
How it was run: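 Stable HepG2 line reporting PXR-mediated CYP3A4 expression via luciferase. Treatment: 24 hr with compounds in DMSO at 37 C. Detection: ONE-Glo luminescence.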

[13] = target: Progesterone receptor (Homo sapiens) (UniProt P06401); assay: qHTS assay to identify small molecule agonists of the progesterone receptor (PR) signaling pathway (AID 1346784; calls by dose curve; also: nearly all actives have a fitted effect of over 30% in size)
How it was run: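 The screen uses PR-UAS-bla HEK 293T cells in charcoal-stripped serum (2%). Compounds are applied for 16 hr at 37C after a 6 hr pre-incubation, and reporter activity is detected with a FRET beta-lactamase substrate after 2 hr at room temperature.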

[14] = target: Progesterone receptor (Homo sapiens) (UniProt P06401); assay: qHTS assay to identify small molecule antagonists of the progesterone receptor (PR) signaling pathway (AID 1346795; active = well fitted inhibition curve with a large enough effect in the signal ratio in the repeat runs, not every such curve was filed as active; the % refers to the signal ratio; also: potency is read from the fitted curve at half-maximal effect)
How it was run: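 After 6 hr plating at 37C in 2% stripped-serum medium, PR-UAS-bla HEK293T cells got compounds, then 1 nM R5020. Sixteen hours later, LiveBLAzer substrate was applied for 2 hr at room temperature and fluorescence was recorded.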

[15] = qHTS assay to identify small molecule agonists of the progesterone receptor (PR) signaling pathway - cell viability counter screen (AID 1346799; calls by dose curve; also: nearly all actives have a fitted effect of over 45% in size; also: potency is read from the fitted curve at half-maximal effect)
How it was run: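 Viability was scored by ATP luminescence (CellTiter-Glo, 30 min, room temperature) in the same wells used for the reporter readout, after 16 hr compound exposure of PR-UAS-bla HEK293T cells.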

[16] = target: Thyrotropin-releasing hormone receptor (Homo sapiens) (UniProt P34981); assay: qHTS assay to identify small molecule antagonists of the thyrotropin-releasing hormone receptor (TRHR) signaling pathway (AID 1346877; active = well fitted inhibition curve with a large enough effect in the repeat runs, not every such curve was filed as active; also: series mostly up to about 51 µM)
How it was run: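 Overnight-plated (18 h, 37 °C) HEK293 cells expressing TRHR were dye-loaded 2 h, treated with compound, then stimulated with TRH at 1 nM final. Fluorescence intensity was captured every second for 3 min.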

[17] = target: Thyrotropin-releasing hormone receptor (Homo sapiens) (UniProt P34981); assay: qHTS assay to identify small molecule agonists of the thyrotropin-releasing hormone receptor (TRHR) signaling pathway (AID 1346891; calls by dose curve;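 also: HEK293 cells expressing TRHR with calcium dye readout; series mostly up to about 58 µM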)
How it was run: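 Kinetic fluorescence (3 min, 1 s intervals) reported intracellular calcium after compound transfer onto TRHR-Hek293 cells pre-loaded with dye for 2 h at 37 °C.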

[18] = target: Nuclear receptor subfamily 1 group I member 2 (Rattus norvegicus) (UniProt Q9R1A7); assay: Rat pregnane X receptor (rPXR) activation by small molecules, qHTS assay (AID 1346983); conditions: rPXR luciferase reporter cells, One-Glo luminescence, 24 h; max activation: active compounds read high; also: nearly all actives have a fitted effect of over 20% in size
How it was run: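 Luminescent readout (One-Glo luciferase, 30 min room temperature) followed 24 hr compound treatment at 37 C of rPXR cells plated 2,000 per well and preincubated 5hr; qHTS format with compounds delivered in DMSO.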

[19] = target: Nuclear receptor subfamily 1 group I member 2 (Homo sapiens) (UniProt O75469); assay: CYP3A4 induction through human pregnane X receptor (PXR) by small molecules, qHTS assay (AID 1346984); also: nearly all actives have a fitted effect of over 40% in size
How it was run: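 After 24 h at 37C with compound, DPX-2 cells (HepG2, co-transfected PXR response element and CYP3A4 promoter-luciferase) got 3uM final P450-Glo Luciferin-IPA for 3 h; One-Glo luminescence followed.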

[20] = target: Nuclear receptor subfamily 1 group I member 2 (Homo sapiens) (UniProt O75469); assay: Human pregnane X receptor (PXR) activation by small molecules, qHTS assay (AID 1346985); also: nearly all actives have a fitted effect of over 40% in size
How it was run: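 DPX-2 cells (HepG2 co-transfected with a PXR response element and a CYP3A4-promoter luciferase construct) were seeded at 2,000 per well, rested 5 hr at 37C, then exposed to DMSO-dissolved compounds for 24 hr. Activation was read as luciferase luminescence.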
% is scaled to controls: 0 for no effect and ±100 for the full control effect.

Sequence of Thyrotropin receptor (Homo sapiens) (P16473 whole entry, looked up): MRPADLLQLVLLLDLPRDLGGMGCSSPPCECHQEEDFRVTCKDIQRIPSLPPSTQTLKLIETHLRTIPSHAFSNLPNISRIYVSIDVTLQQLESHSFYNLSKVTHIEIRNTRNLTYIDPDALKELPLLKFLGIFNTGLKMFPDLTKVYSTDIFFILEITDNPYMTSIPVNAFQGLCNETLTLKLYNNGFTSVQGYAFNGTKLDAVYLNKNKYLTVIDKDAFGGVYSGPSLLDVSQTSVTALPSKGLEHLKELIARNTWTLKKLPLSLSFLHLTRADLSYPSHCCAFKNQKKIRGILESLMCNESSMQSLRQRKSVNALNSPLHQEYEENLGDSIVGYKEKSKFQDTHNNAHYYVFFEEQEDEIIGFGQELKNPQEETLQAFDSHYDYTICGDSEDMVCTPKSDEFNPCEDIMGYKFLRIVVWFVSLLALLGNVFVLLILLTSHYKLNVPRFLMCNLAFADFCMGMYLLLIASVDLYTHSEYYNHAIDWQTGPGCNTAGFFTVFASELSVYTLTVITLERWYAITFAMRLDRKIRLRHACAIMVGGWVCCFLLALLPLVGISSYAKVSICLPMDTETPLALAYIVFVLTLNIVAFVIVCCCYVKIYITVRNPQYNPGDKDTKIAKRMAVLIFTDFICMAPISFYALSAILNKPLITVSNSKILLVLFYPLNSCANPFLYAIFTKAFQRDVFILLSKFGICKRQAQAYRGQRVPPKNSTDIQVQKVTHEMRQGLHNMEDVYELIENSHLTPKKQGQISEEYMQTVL
Sequence of Thyrotropin-releasing hormone receptor (Homo sapiens) (P34981 whole entry, looked up): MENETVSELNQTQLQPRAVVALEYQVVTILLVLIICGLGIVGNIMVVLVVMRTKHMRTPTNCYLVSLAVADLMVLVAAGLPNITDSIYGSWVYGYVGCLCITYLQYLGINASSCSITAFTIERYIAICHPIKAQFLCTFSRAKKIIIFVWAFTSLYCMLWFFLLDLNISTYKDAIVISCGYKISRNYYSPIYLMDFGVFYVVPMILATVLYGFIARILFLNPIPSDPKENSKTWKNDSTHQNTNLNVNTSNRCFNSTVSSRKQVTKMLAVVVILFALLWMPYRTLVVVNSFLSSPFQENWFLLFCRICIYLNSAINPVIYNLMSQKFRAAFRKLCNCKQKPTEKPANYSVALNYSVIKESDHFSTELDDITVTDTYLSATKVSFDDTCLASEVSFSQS
Sequence of Nuclear receptor subfamily 1 group I member 2 (Homo sapiens) (O75469 whole entry, looked up): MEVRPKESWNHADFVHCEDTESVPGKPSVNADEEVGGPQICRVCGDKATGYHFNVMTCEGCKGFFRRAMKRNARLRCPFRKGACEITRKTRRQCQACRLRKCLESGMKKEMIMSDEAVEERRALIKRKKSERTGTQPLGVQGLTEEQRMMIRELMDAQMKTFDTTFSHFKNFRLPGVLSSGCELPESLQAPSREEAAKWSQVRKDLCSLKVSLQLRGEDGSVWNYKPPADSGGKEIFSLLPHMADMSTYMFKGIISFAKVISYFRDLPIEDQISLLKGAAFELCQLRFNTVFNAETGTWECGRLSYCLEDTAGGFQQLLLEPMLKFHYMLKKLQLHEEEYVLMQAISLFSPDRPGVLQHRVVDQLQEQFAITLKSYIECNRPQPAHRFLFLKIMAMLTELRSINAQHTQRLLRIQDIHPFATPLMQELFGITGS
Sequence of Progesterone receptor (Homo sapiens) (P06401 whole entry, looked up): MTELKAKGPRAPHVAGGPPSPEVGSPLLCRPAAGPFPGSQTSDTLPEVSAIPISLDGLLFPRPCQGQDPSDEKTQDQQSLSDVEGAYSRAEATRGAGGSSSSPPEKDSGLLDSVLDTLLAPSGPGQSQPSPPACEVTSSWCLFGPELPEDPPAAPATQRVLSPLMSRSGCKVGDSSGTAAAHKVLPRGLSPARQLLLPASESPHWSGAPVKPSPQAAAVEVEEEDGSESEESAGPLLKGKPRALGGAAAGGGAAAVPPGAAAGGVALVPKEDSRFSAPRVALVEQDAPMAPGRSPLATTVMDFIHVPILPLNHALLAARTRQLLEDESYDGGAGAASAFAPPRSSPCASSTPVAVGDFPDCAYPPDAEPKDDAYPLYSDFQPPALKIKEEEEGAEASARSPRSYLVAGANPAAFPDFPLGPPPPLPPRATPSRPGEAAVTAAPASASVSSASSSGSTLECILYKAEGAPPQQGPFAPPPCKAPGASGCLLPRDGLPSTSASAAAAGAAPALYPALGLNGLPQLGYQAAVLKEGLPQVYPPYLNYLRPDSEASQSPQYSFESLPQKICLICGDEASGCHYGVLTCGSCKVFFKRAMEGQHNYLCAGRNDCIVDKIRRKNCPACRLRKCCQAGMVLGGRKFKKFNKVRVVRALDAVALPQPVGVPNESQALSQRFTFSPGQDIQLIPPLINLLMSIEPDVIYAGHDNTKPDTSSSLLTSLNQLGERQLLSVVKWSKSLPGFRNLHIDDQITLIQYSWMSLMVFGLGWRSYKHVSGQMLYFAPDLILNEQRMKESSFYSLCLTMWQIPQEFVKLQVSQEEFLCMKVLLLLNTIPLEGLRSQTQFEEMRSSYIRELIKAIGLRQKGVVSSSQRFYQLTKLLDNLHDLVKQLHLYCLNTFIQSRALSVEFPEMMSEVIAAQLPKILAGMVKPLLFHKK
Sequence of Nuclear receptor subfamily 1 group I member 2 (Rattus norvegicus) (Q9R1A7 whole entry, looked up): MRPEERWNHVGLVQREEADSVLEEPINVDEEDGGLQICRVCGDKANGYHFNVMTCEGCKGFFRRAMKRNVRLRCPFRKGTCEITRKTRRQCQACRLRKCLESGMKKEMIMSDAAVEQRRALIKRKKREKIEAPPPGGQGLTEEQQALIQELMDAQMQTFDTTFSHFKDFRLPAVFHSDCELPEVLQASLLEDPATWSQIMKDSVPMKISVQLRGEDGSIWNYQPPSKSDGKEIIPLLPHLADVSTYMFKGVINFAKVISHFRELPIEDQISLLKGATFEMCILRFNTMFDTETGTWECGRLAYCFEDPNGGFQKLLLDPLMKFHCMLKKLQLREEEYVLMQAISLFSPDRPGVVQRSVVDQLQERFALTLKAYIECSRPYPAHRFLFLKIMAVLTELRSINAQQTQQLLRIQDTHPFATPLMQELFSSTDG

CCOC(=O)c1ccc(NC(=O)CN2CCCCC2)cc1
active: Potency [12] 23.7 µM
inactive: Potency [1] | Potency [2] | Potency [3] | outcome [4] | Potency [5] | Potency [6] | Potency [7] | Potency [8] | Potency [9] | outcome [10] | Potency [11]

CN1CCCN(C(c2ccccc2)c2ccc(Cl)cc2)CC1 (centres undefined)
inactive: Potency [1] | Potency [13] | outcome [4] | Potency [5] | Potency [6] | outcome [10] | Potency [12]
active: Potency [14] 21.1 µM | Potency [15] 13.3 µM | Potency [7] 13.3 µM | Potency [9] 26.6 µM | Potency [11] 23.7 µM

c1ccc(CCCc2ccncc2)cc1
active: Potency [12] 30.6 µM
inactive: Potency [1] | outcome [4] | Potency [5] | Potency [6] | outcome [16] | outcome [17] | Potency [7] | Potency [8] | Potency [9] | outcome [10] | Potency [11]

CC(C)C(O)C(C)(C)CO (centres undefined)
inactive: Potency [1] | Potency [2] | Potency [3] | Potency [5] | Potency [6] | outcome [16] | outcome [17] | Potency [7] | Potency [8] | Potency [9] | outcome [10] | Potency [11] | Potency [12]

c1ccc2sc(SSc3nc4ccccc4s3)nc2c1
inactive: activity change, negative = inhibition [1] 2.43% [at 19 µM] | activation [13] -1.06% [at 19 µM] | activity change, negative = inhibition [14] -9.57% [at 18.9 µM] | activity change, negative = cytotoxicity [3] -0.0474% [at 18.9 µM] | activity change, negative = cytotoxicity [15] 5.24% [at 19 µM] | viability change, negative = cytotoxic [4] 3.02% [at 15.8 µM] | activation [6] 3.56% [at 15.8 µM] | activity change, negative = cytotoxicity [7] 14.6% [at 19 µM] | caspase activation [8] 1.15% [at 19 µM] | caspase-3/7 activation [10] -0.79% [at 19 µM] | activity change, negative = cytotoxicity [11] 0.175% [at 19 µM] | activation [12] 0% [at 19 µM] | max activation [18] -4.43% | Potency [19] | Potency [20]
